Results filed as inconclusive are left out. Active and inactive are the calls of the source. Calls come from the whole dose curve; as a rule, active = well fitted cell-killing curve with a large enough effect; inconclusive = small, poorly fitted or top-dose-only effect, or effect the other way; inactive = no such curve, though single readings can be large or run the other way.
Assay: Quantitative High-Throughput drug screen in 47 multiple myeloma cell lines against the NCATS MIPE library collection: ARP1_JJKsccF8 cell viability assay (AID 1918928; note: nearly all actives have a fitted effect of over 40% in size)
Conditions: ARP1 myeloma cells viability, CellTiter-Glo ATP, 48 h; series mostly up to 45.8 µM; viability: at the top concentration
In short: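 ATP readout (CellTiter-Glo), 48 h drug incubation, 37 °C/5% CO2, 500 cells per well; normalisation to DMSO (100%) and media-only (0%) controls.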
With `CC[C@@H]1C=C(C)C[C@H](C)C[C@H](OC)[C@H]2O[C@@](O)(C(=O)C(=O)N3CCCC[C@@H]3C(=O)O[C@H](C(C)=C[C@@H]3CC[C@H](Cl)[C@H](OC)C3)[C@H](C)[C@@H](O)CC1=O)[C@H](C)C[C@H]2OC` the Potency was 13.2 µM (active).
For `Clc1ccc(-c2nc3sccn3c2C=NOCc2ccc(Cl)c(Cl)c2)cc1`, the “viability” value was 100% (inactive).
For `C=C1C(=O)OC2C=C(C)CCC=C(C)CCC12` (configuration not stated), the Potency was 20.9 µM (active).
In the case of `COc1ccc(-c2oc3c(CC=C(C)C)c(OC4O[C@H](CO)[C@@H](O)[C@H](O)[C@@H]4O)cc(O)c3c(=O)c2OC2O[C@@H](C)[C@H](O)[C@@H](O)[C@@H]2O)cc1` (some centres not stated), the Potency is reported as 16.6 µM (active).
With `Nc1ncnc2c1ncn2[C@@H]1O[C@H](CO)C[C@@H]1O` the “viability” value was 96.4% (inactive).
In the case of `Nc1ncnc2c1ncn2[C@@H]1O[C@@H](CO)[C@H](O)[C@H]1O`, the “viability” value is reported as 69% (inactive).
With `CCC(=O)NC[C@H](Cc1ccc(OCCc2nc(-c3ccccc3)oc2C)cc1)NC(C)=CC(=O)c1ccc(C(F)(F)F)cc1` the Potency was 23.5 µM (active).
In the case of `O=c1c(-c2ccc(O)cc2)coc2cc(OC3O[C@H](CO)[C@H](O)[C@H](O)[C@H]3O)cc(O)c12` (some centres not stated), the Potency is reported as 18.7 µM (active).
In the case of `CC(=O)O[C@]1(C(C)=O)CC[C@@H]2[C@@H]3C[C@H](C)C4=CC(=O)CC[C@]4(C)[C@H]3CC[C@@]21C`, the Potency is reported as 26.4 µM (active).
In the case of `O=C1NC(=O)C(=Cc2ccc3nccnc3c2)S1`, the Potency is reported as 10.2 µM (active).
For `O=C(O)C=Cc1ccc(O)c(O)c1`, the Potency was 26.4 µM (active).
For `CCC(CC)[C@H](NC(C)=O)[C@@H]1[C@H](O)[C@@H](C(=O)O)C[C@@H]1N=C(N)N`, the “viability” value was 112% (inactive).

Assay: Quantitative High-Throughput drug screen in 47 multiple myeloma cell lines against the NCATS MIPE library collection: ARD_JJKsccE7 cell viability assay (AID 1918929)
Conditions: ARD myeloma cell line viability, CellTiter-Glo, 48 h; series mostly up to 45.8 µM; viability: at the top concentration
In short: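 Primary qHTS used for cherry-picking: cells at 500/well, library compounds for 48 h (37C, 5% CO2), luminescent ATP assay.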
For `CC=CCC=CCCC(=O)[C@H]1O[C@@H]1C(N)=O`, the Potency was 26.4 µM (active).
With `C=C1C(=O)OC2C=C(C)CCC=C(C)CCC12` (configuration not stated) the Potency was 23.5 µM (active).
In the case of `Cc1ccc([C@@H]2O[C@H](CO)[C@@H](O)[C@H](O)[C@@H]2O)cc1Cc1ccc(-c2ccc(F)cc2)s1`, the Potency is reported as 20.9 µM (active).
For `CC[C@H]1OC(=O)[C@H](C)C(=O)[C@H](C)[C@@H](O[C@H]2O[C@H](C)C[C@H](N(C)C)[C@@H]2O)[C@](C)(OC)C[C@@H](C)C(=O)[C@H](C)[C@H]2N(CCCCn3cnc(-c4cccnc4)c3)C(=O)O[C@]12C`, the “viability” value was 122% (inactive).
With `CC=C(C)C(=O)O[C@H]1C(C)=C[C@]23C(=O)[C@@H](C=C(CO)[C@@H](O)[C@]12O)[C@H]1[C@@H](C[C@H]3C)C1(C)C` the Potency was 11.8 µM (active).
For `Nc1ncnc2c1ncn2[C@@H]1O[C@@H](CO)[C@H](O)[C@H]1O`, the “viability” value was 114% (inactive).
For `CCC(=O)NC[C@H](Cc1ccc(OCCc2nc(-c3ccccc3)oc2C)cc1)NC(C)=CC(=O)c1ccc(C(F)(F)F)cc1`, the Potency was 1.48 µM (active).
In the case of `CC(=NNC(=S)N1CCC1)c1ccccn1`, the Potency is reported as 0.001 µM (active).
In the case of `NC1=N[C@@]2(c3cc(NC(=O)c4ccc(F)cn4)ccc3F)COC[C@@H]2CS1`, the Potency is reported as 1.87 µM (active).
In the case of `Nc1nc(F)nc2c1ncn2[C@@H]1O[C@H](COP(=O)(O)O)[C@@H](O)[C@H]1O`, the Potency is reported as 0.0019 µM (active).
For `COCCCCC(=NOCCN)c1ccc(C(F)(F)F)cc1`, the “viability” value was 105% (inactive).
With `CCCCCN(C)CCC(O)(P(=O)(O)O)P(=O)(O)O` the “viability” value was 101% (inactive).
For `Clc1ccc(COC(Cn2ccnc2)c2ccc(Cl)cc2Cl)cc1` (configuration not stated), the Potency was 26.4 µM (active).
In the case of `Cc1cc(OCCCc2c(C(=O)O)n(Cc3cccnc3)c3c(-c4c(COc5ccc(N6CCN([S+](C)(=O)[O-])CC6)cc5)nn(C)c4C)cccc23)cc(C)c1Cl`, the “viability” value is reported as 127% (inactive).
In the case of `CCC(CC)[C@H](NC(C)=O)[C@@H]1[C@H](O)[C@@H](C(=O)O)C[C@@H]1N=C(N)N`, the “viability” value is reported as 106% (inactive).

From PubChem BioAssay (NCATS)
Potency is the fitted concentration of half-maximal effect.
